Where “and” joins values, the source holds several entries; their conditions need not be identical. Equal entries are not always repeated. Screen size: about 260,000 compounds; about 1,500 (0.58%) were called active. About 5% were inconclusive and are not listed. Not all results are given here. Potency and affinity values are given separately. Unmarked numbers belong to inactive results.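 How the source made its calls: active means inhibition above a set limit at one or more doses, reproduced on every date tested; inconclusive means results disagree between test dates, or hit never tested in dose response; inactive means the rest.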

For the experiment, the target named is Virion infectivity factor (Human immunodeficiency virus type 1 group M subtype B (isolate BH10)) + Virion infectivity factor (Human immunodeficiency virus type 1 group M subtype B (isolate BRU/LAI)) + Virion infectivity factor (Human immunodeficiency virus type 1 group M subtype B (isolate PCV12)) + Virion infectivity factor (Human immunodeficiency virus type 1 group M subtype B (isolate HXB2)) + DNA dC->dU-editing enzyme APOBEC-3G (Homo sapiens) (UniProt P69720+P69721+P69722+P69723+Q9HC16). The experiment can be described thus: HIV-1 Vif–A3G interaction blockers – biochemical, TR-FRET, GST-Vif 1-94, biotin-A3G peptide, dose response retest, primary screen (AID 1117319).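 Further: Vif residues 1-94 fused to GST binding biotinylated APOBEC3G peptide 110-148; 0% = full assay without inhibitor and 100% = GST in place of GST-Vif.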 To be noted: TR-FRET GST-Vif / biotin-A3G peptide binding; hits give high values.
Consider `COc1ccc([C@H]2CC(=O)c3c(O)cc(O)cc3O2)cc1O`, for which the inhibition is 9.99%.

For `COc1cc(C2CC(=O)c3c(O)cc(O)cc3O2)ccc1O` (stereo not given), the inhibition was 9.19%.

As for `O=[N+]([O-])c1cc2c(c(CSc3ncccn3)c1)OCOC2`, the inhibition was 1.34%.

Turning to `Cc1nnc(SCc2cc([N+](=O)[O-])cc3c2OCOC3)n(N)c1=O`, the inhibition was 20.5%.

As to `COc1ccc(CCNC(=O)COc2coc(CN3c4ccccc4CC3C)cc2=O)cc1OC` (stereo not given), the inhibition is 3.96%.

For `CCOC(=O)c1oc2ccc(/C=N/O)c(Cl)c2c1C`, the inhibition is -0.46%.

As to `CC1CN(C(=O)COC(=O)c2cnc(Cl)c(Cl)c2)CC(C)O1` (stereo not given), the inhibition was -12.2%.

Regarding `Nc1ncnc2c1ncn2[C@@H]1O[C@H](CNC(=O)[C@@H]2C[C@H](F)CN2)[C@@H](O)[C@H]1O`, the inhibition is -0.68%.

For `COc1cccc(CNc2ccc(F)c([N+](=O)[O-])c2)c1O`, the inhibition was -12%.

With `COCCCn1c(=NC(=O)c2ccncc2)c(C#N)cc2c(=O)n3cccc(C)c3nc21`, the inhibition is 3.9% and 7.65%.

Regarding `CCCCn1c(=NC(=O)c2ccc3c(c2)OCO3)c(C#N)cc2c(=O)n3cccc(C)c3nc21`, the inhibition was 6.53%.

With `O=C(c1cccc(S(=O)(=O)N2CCc3ccccc32)c1)N1CCN(c2ccccn2)CC1`, the inhibition is -7.91%.

Consider `Cc1cnc(C(=O)OCC(=O)Nc2cc(-c3cc(C)c(C)cc3C)nn2-c2ccccc2)cn1`, for which the inhibition is 3.14%.

For the molecule `COc1ccccc1-n1c(-c2cc(-c3ccc(F)cc3)n[nH]2)n[nH]c1=S`, the inhibition was 0.73%.

With `COc1ccccc1-n1c(-c2ccco2)n[nH]c1=S`, the inhibition was -2.63%.

In the case of `S=c1[nH]nc(-c2cc(-c3ccco3)[nH]n2)n1-c1ccccc1`, the inhibition was 4.55%.

Take `S=c1[nH]nc(-c2cc(-c3ccco3)[nH]n2)n1-c1cccc2ccccc12`: the inhibition was 16.8%.

With `Cc1cc2c(cc1C)NC1=C(N2)OC(c2cccc(O)c2)C1=O` (stereo not given), the inhibition is 5.24%.

With `NS(=O)(=O)c1ccc(CCNC(=O)CSc2ccsc2[N+](=O)[O-])cc1`, the inhibition was 4.39%.

On to `CC(=O)N1CCN(C(=O)CCNC(=O)c2ccc(Br)cc2)CC1`, for which the inhibition was 0.92%.

As for `CCN1CCN(c2nc3ccccn3c(=O)c2/C=C(\C#N)S(=O)(=O)c2ccccc2)CC1`, the inhibition was -0.55%.

Regarding `COC(=O)c1ccc(C(=O)NN)cc1`, the inhibition is -8.26%.

Take `Cc1cccc(NC(=O)Cc2ccc(F)cc2)c1`: the inhibition is -2.86%.

In the case of `Cc1ccc(NC(=O)CCc2nc(-c3cccs3)no2)c(Br)c1`, the inhibition is 0.83%.

For `C(=C\c1ccc2ccccc2n1)/c1ccccc1`, the inhibition is 10.9%.

As to `Fc1ccccc1/C=C/c1ccc2ccccc2n1`, the inhibition is 1.57%.

With `CN(C)c1c2ccccc2nc2c(F)c(F)c(F)c(F)c12`, the inhibition is -2.85%.

Consider `Cc1c(N(C)C)nc2ccccc2c1N`, for which the inhibition was -3.71%.

`CNC(=O)COc1coc(CN2CCN(c3cccc(Cl)c3)CC2)cc1=O`: the inhibition is 6.04%.

In the case of `CCOc1ccccc1OCC(=O)NC1CCCCC1`, the inhibition was -0.58%.

On to `CCOC(=O)N/N=C(/c1ccccc1)C1CCCCC1`, for which the inhibition was -4.75%.

For the molecule `CCN(C(=O)COC(=O)/C=C/c1cnc2ccccc2n1)c1ccccc1`, the inhibition is -2.53%.

In the case of `CCOCC(=O)OCC(=O)Nc1cc(OC)c([N+](=O)[O-])cc1C`, the inhibition was 7.7%.

As for `COc1cccc(-c2nnc(SCC(=O)Nc3cc(C)ccc3OC)n2N)c1`, the inhibition is 3.89%.

`CCn1cc[n+](C)c1P(c1ccccc1)c1ccccc1`: the inhibition was 3.82%.

As for `COCCCn1c(=O)c2sccc2n2c(CCCC(=O)NCc3ccccc3OC)nnc12`, the inhibition is -3.09%.

Take `O=[N+]([O-])c1ccc(Cl)c(S(=O)(=O)NC2=NCCC2)c1`: the inhibition is -7.04%.

For `Cc1ccc([N+](=O)[O-])cc1S(=O)(=O)Nc1cccc(S(=O)(=O)NC2=NCCC2)c1`, the inhibition was 3.32%.

As for `CC1(C)CC(=O)C=C(c2n[nH]nc2-c2ccc(F)c(F)c2)C1`, the inhibition was -13.9%.

`CCOC(=O)c1cc(-c2ccc(OC)cc2OC)nn1-c1ccc(C(=O)O)cc1`: the inhibition was 4.72%.

As to `CC(C)N1CCc2c(sc(NC(=O)c3ccc(S(=O)(=O)N4CCOCC4)cc3)c2C(N)=O)C1`, the inhibition was -2.18%.

As for `CN1CCc2c(sc(NC(=O)c3ccc(S(=O)(=O)N4CCOCC4)cc3)c2C(N)=O)C1`, the inhibition was 18.7%.

Turning to `Cc1c(C(=O)N(C)Cc2nc3ccccc3c(=O)[nH]2)oc2ccccc12`, the inhibition is -2.36%.

With `O=C1C=C(NCc2ccc(Cl)cc2)CC(c2ccco2)C1` (stereo not given), the inhibition is 32.3%.

As to `O=C1C=C(Nc2ccc(Cl)cc2Cl)CC(c2ccco2)C1` (stereo not given), the inhibition is 2.86%.

Consider `Cc1ccc(NC2=CC(=O)CC(c3ccco3)C2)c(N)c1` (stereo not given), for which the inhibition is 23.3%.

As to `Cc1ccc(C2CC(=O)C=C(NCC(C)C)C2)cc1` (stereo not given), the inhibition is 3.68%.

For `Cc1ccnc(NC(=O)c2ccc3c(c2)OCO3)c1`, the inhibition was 4.65%.

With `Cc1cc(C)c2c(c1)/C(=N\N=c1\sc3ccccc3n1C)C(=O)N2`, the inhibition was 0.52%.

Take `Cc1cccc2c1NC(=O)C2=O`: the inhibition is 32.4%.

Regarding `COc1ccc(OC)c(NC(=O)CCN2CCCCC2)c1`, the inhibition was -3.02%.

As to `COc1ccc(OC)c(NC(=O)CCN2CCN(C)CC2)c1`, the inhibition is 2.28%.

In the case of `N#Cc1cccc(NC(=O)CSc2nnc(-c3n[nH]c4ccccc34)o2)c1`, the inhibition is -4.45%.

Consider `Cc1cc(C(=O)COC(=O)c2ccccc2Br)c(C)n1CC1CCCO1` (stereo not given), for which the inhibition was 30.3%.

With `Cc1cc(C(=O)COC(=O)c2ccccc2O)c(C)n1CC1CCCO1` (stereo not given), the inhibition was -14.1%.

With `CCCn1c(C)cc(C(=O)CN2C(=O)c3ccccc3S2(=O)=O)c1C`, the inhibition is 0.72%.

For `Cc1ccc(-n2nnnc2SCC(=O)c2cc(C)n(CC3CCCO3)c2C)cc1` (stereo not given), the inhibition was -3.58%.

`Cc1cccc(-n2nnnc2SCC(=O)c2cc(C)n(CC3CCCO3)c2C)c1` (stereo not given): the inhibition is 22.8%.

For `CCn1c(C)cc(C(=O)CN2C(=O)c3ccccc3S2(=O)=O)c1C`, the inhibition was 6.44%.

In the case of `COc1ccc(OCC(=O)Nc2ccc(OC)c(S(=O)(=O)N3CCCCC3)c2)cc1`, the inhibition is -0.4%.

As to `N#CC1=C(S)N=C(N)C(c2nc(-c3ccccc3)cs2)C12CCCCC2` (stereo not given), the inhibition was 13.7%.

`CCOC(=O)c1ccc(NC(=O)CSc2nnc(Cn3c(=O)sc4ccccc43)n2C)cc1`: the inhibition is -11.7%.

Take `O=C(CN(C(=O)CNS(=O)(=O)c1ccc(F)cc1)C1CCCC1)NCc1ccco1`: the inhibition was -8.82%.

Take `COC(=O)Cn1cnc2c(nnn2-c2ccc(OC)cc2)c1=O`: the inhibition was -8.1%.

`O=C(/C=N/O)NCc1cccnc1`: the inhibition is -3.6%.

For the molecule `O=C(N=C1SC2CS(=O)(=O)CC2N1c1ccc(Br)cc1)C1CCCO1` (stereo not given), the inhibition was 2.67%.

On to `NC(=O)CN1C(=O)/C(=c2\sc3nc(=O)c(Cc4ccccc4)nn3c2=O)c2ccccc21`, for which the inhibition is -13.2%.

Regarding `COC(=O)c1cc(Br)c(=O)n(CC(C)C)c1`, the inhibition was 4.6%.

Turning to `CC(C)c1cc(C(=O)OCC(=O)NC2CC2)c(O)c(C(C)C)c1`, the inhibition was 1.52%.

`CC1CCCCN1c1ccc(N)cc1C(N)=O` (stereo not given): the inhibition is 0.06%.

With `Nc1cc(C(=O)O)ccc1N1CCCCCC1`, the inhibition was 8.01%.

On to `NC(=O)c1cc(N)ccc1N1CCCCC1`, for which the inhibition is -6.02%.

Take `COC(=O)c1ccc(N2CCCCC2)c(N)c1`: the inhibition is 24.1%.

`Cc1cccc(NC(=O)C2SC(=Nc3c(C)cccc3C)C(C(=O)N3CCOCC3)=C2N)c1` (stereo not given): the inhibition is 13.6%.

In the case of `N#Cc1ccccc1CN1C(=O)NC(Cc2c[nH]c3ccccc23)C1=O` (stereo not given), the inhibition was -3.01%.

Consider `COc1ccc(/C=N/NC(=O)c2ccc3c(c2)OCO3)cc1`, for which the inhibition was -0.02%.

As for `COc1ccc(C(=O)N/N=C/c2ccc(SC)cc2)cc1`, the inhibition was -0.44%.

`CSCCC(NC(=O)c1ccccc1)C(=O)N/N=C(\C)c1ccccc1` (stereo not given): the inhibition was -5.06%.

As to `Cc1ccc(Nc2ccc(C(=O)O)cc2N)cc1`, the inhibition is 15%.

Consider `Nc1cccc(Nc2ccccc2)c1`, for which the inhibition is 1.33%.

As to `Cc1ccc(NS(=O)(=O)c2cc(N)ccc2Cl)c(C)c1`, the inhibition was 28.9%.

As for `Nc1cc(C(=O)O)ccc1Nc1ccccc1`, the inhibition was 13%.

For `Cc1ccc(-n2cc(-c3ccccc3)c3c(NN4CCOCC4)ncnc32)cc1`, the inhibition is 21%.

With `COc1cc2nc(N(CCN(C)C)C(=O)c3ccc4ccccc4c3)sc2cc1OC`, the inhibition was -3.84%.

`O=C1COc2ccc(C(=O)COC(=O)Cc3ccc(F)cc3)cc2N1`: the inhibition was -9.09%.

As to `Nc1c(C(=O)OCC(=O)Nc2ccc(Cl)cc2[N+](=O)[O-])[nH]c(=O)[nH]c1=O`, the inhibition is -3.88%.

On to `CCc1cc2cccc(C)c2nc1SCC(=O)N1CCN(C(=O)c2ccco2)CC1`, for which the inhibition is 5.89% and -1.51%.

Turning to `CCc1cc2cc(C)ccc2nc1SCC(=O)N1CCN(C(=O)c2ccco2)CC1`, the inhibition is 3.37%.

Consider `Cc1cccc(N2CCN(C(=O)c3ccccc3NC(=O)C3=CSCCO3)CC2C)c1` (stereo not given), for which the inhibition is 0.87%.

`Cc1cc(=O)[nH]c2c3ccccc3nn12`: the inhibition was -4.45%.

In the case of `CCOc1ccc(C2C(C(=O)OC)=C(C)N=C3SCCC(=O)N32)cc1OCC` (stereo not given), the inhibition was -1.89%.

For the molecule `CC(C)C(NCc1c(Cl)cccc1Cl)C(=O)O` (stereo not given), the inhibition is -1.01%.

As to `COn1c(-c2ccccc2)nc2c1CCc1c-2no[n+]1[O-]`, the inhibition is 3.61%.

On to `c1ccc(COn2c(-c3ccccc3)nc3c2CCc2nonc2-3)cc1`, for which the inhibition is -7.03%.

For the molecule `Cc1c(C(=O)O)oc2c1C(=O)CC(C)(C)C2`, the inhibition was -2.53%.

One may read the inhibition as the drop in the measured response relative to a control, in per cent.

Values taken from PubChem BioAssay AID1117319 (Southern Research Institute, 2015).
